The whole screen tested about 5,500 compounds, of which about 2,000 (36%) were called active. About 18% were inconclusive and are not listed. This is one part of the list. Values without a mark were called inactive. Cut-off read from the data, not from the text of the source: active = normalized growth mostly below about 0.91 (no sharp cut-off); inconclusive = no clear call, values can overlap the other calls; inactive = mostly above about 0.92.
Assay: chemical genetic growth profiling, strain panel (AID 1159580);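 note: tested at 20 µM; growth read once vehicle control cultures reached saturation at 30 °C; 1 = growth at the plate median or of vehicle wells; lower values mean less growth of the strain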
Conditions: S. cerevisiae deletion strains, growth OD
[1] = locus YHR030C, strain SLT2, hits give low values
[2] = locus YJL187C, strain SWE1, hits give low values
[3] = locus YHR079C, strain IRE1, hits give low values
[4] = locus YJL095W, strain BCK1, hits give low values
[5] = locus YJR066W, strain TOR1, hits give low values
[6] = locus YLR113W, strain HOG1, hits give low values
[7] = locus YNL183C, strain NPR1, hits give low values
[8] = locus YOR231W, strain MKK1, hits give low values
[9] = locus YPL256C, strain CLN2, hits give low values

## COC(=O)C1Cc2c([nH]c3ccccc23)C2(CCN(C)CC2)N1 (stereo unspecified)
Locus YAL013W, strain DEP1, hits give low values
  normalized growth: 1.01
Locus YBR229C, strain ROT2, hits give low values
  normalized growth: 0.989
Locus YDL101C, strain DUN1, hits give low values
  normalized growth: 0.995
Locus YDL134C, strain PPH21, hits give low values
  normalized growth: 0.981
Locus YDR150W, strain NUM1, hits give low values
  normalized growth: 0.986
Locus YEL061C, strain CIN8, hits give low values
  normalized growth: 0.993
Locus YGR078C, strain PAC10, hits give low values
  normalized growth: 0.993
[1]
  normalized growth: 0.985
Locus YHR087W, strain rtc3, hits give low values
  normalized growth: 0.998
[2]
  normalized growth: 0.996
Locus YJR043C, strain POL32, hits give low values
  normalized growth: 1
Locus YJR075W, strain HOC1, hits give low values
  normalized growth: 0.998
Locus YLR039C, strain RIC1, hits give low values
  normalized growth: 0.975
Locus YLR058C, strain SHM2 (second series), hits give low values
  normalized growth: 1.01
Locus YLR085C, strain ARP6, hits give low values
  normalized growth: 1.01
Locus YLR262C, strain YPT6, hits give low values
  normalized growth: 0.981
Locus YML094W, strain GIM5, hits give low values
  normalized growth: 0.961
Locus YMR219W, strain ESC1, hits give low values
  normalized growth: 0.995
Locus YMR263W, strain SAP30, hits give low values
  normalized growth: 1.02
Locus YNL128W, strain TEP1, hits give low values
  normalized growth: 0.973
Locus YNL153C, strain GIM3, hits give low values
  normalized growth: 0.999
Locus YNL298W, strain CLA4 (second series), hits give low values
  normalized growth: 1.02
Locus YNL322C, strain KRE1, hits give low values
  normalized growth: 0.987
Locus YNR030W, strain Alg12, hits give low values
  normalized growth: 1.01
Locus YOL006C, strain TOP1, hits give low values
  normalized growth: 1
Locus YPL055C, strain LGE1, hits give low values
  normalized growth: 1.01
Locus YPL241C, strain CIN2, hits give low values
  normalized growth: 0.977
Locus YPR135W, strain CTF4, hits give low values
  normalized growth: 0.944

## CCCNCCCCCC[N+](C)(C)C
[1]
  normalized growth: 1.02
[3]
  normalized growth: 0.975
[4]
  normalized growth: 0.979
[5]
  normalized growth: 0.927
[6]
  normalized growth: 1.02
[7]
  normalized growth: 0.932
[8]
  normalized growth: 0.984
[9]
  normalized growth: 0.989

## Cc1cc(-n2c(=O)[nH]c(=O)n(C)c2=O)ccc1Oc1ccc(SC(F)(F)F)cc1
Locus YAL021C, strain ccr4, hits give low values
  normalized growth: 0.925
Locus YAL026C, strain drs2, hits give low values
  normalized growth: 0.602 (active)
Locus YAL030W, strain snc1, hits give low values
  normalized growth: 0.565 (active)
Locus YBL061C, strain skt5, hits give low values
  normalized growth: 0.688 (active)
Locus YBR009C, strain hhf1, hits give low values
  normalized growth: 0.552 (active)
Locus YBR023C, strain chs3, hits give low values
  normalized growth: 0.742 (active)
Locus YBR171W, strain sec66, hits give low values
  normalized growth: 0.802 (active)
Locus YBR231C, strain swc5, hits give low values
  normalized growth: 0.868 (active)
Locus YBR279W, strain paf1, hits give low values
  normalized growth: 0.935
Locus YCL011C, strain gbp2, hits give low values
  normalized growth: 0.548 (active)
Locus YCL016C, strain dcc1, hits give low values
  normalized growth: 0.905 (active)
Locus YCL061C, strain MRC1, hits give low values
  normalized growth: 0.792 (active)
Locus YCL069W, strain vba3, hits give low values
  normalized growth: 0.978
Locus YCR088W, strain abp1, hits give low values
  normalized growth: 0.793 (active)
Locus YDL005C, strain med2, hits give low values
  normalized growth: 0.583 (active)
Locus YDL040C, strain nat1, hits give low values
  normalized growth: 0.863 (active)
Locus YDR001C, strain nth1, hits give low values
  normalized growth: 0.845 (active)
Locus YDR069C, strain doa4, hits give low values
  normalized growth: 0.941
Locus YDR137W, strain rgp1, hits give low values
  normalized growth: 0.405 (active)
Locus YDR159W, strain sac3, hits give low values
  normalized growth: 0.532 (active)
Locus YDR195W, strain ref2
  normalized growth: 0.418 (active)
Locus YDR297W, strain sur2, hits give low values
  normalized growth: 0.695 (active)
Locus YDR334W, strain swr1, hits give low values
  normalized growth: 0.855 (active)
Locus YDR335W, strain msn5, hits give low values
  normalized growth: 0.661 (active)
Locus YDR392W, strain spt3, hits give low values
  normalized growth: 0.141 (active)
Locus YEL003W, strain gim4, hits give low values
  normalized growth: 0.704 (active)
Locus YEL037C, strain rad23, hits give low values
  normalized growth: 0.933
Locus YEL061C, strain CIN8 (second series), hits give low values
  normalized growth: 0.647 (active)
Locus YER015W, strain faa2, hits give low values
  normalized growth: 0.994
Locus YER016W, strain bim1, hits give low values
  normalized growth: 0.935
Locus YER111C, strain swi4, hits give low values
  normalized growth: 0.75 (active)
Locus YER155C, strain BEM2 (second series), hits give low values
  normalized growth: 0.968
Locus YFR010W, strain ubp6, hits give low values
  normalized growth: 0.76 (active)
Locus YGL167C, strain pmr1, hits give low values
  normalized growth: 1.02
Locus YGL173C, strain kem1, hits give low values
  normalized growth: 0.895 (active)
Locus YGL227W, strain vid30, hits give low values
  normalized growth: 0.867 (active)
Locus YGL240W, strain doc1, hits give low values
  normalized growth: 0.629 (active)
Locus YGL253W, strain hxk2, hits give low values
  normalized growth: 0.701 (active)
Locus YHR013C, strain ard1, hits give low values
  normalized growth: 0.998
Locus YHR027C, strain rpn1, hits give low values
  normalized growth: 0.969
[1]
  normalized growth: 0.811 (active)
[3]
  normalized growth: 0.786 (active)
Locus YHR142W, strain chs7, hits give low values
  normalized growth: 0.318 (active)
Locus YJL092W, strain hpr5, hits give low values
  normalized growth: 0.844 (active)
Locus YJL095W, strain BCK1 (second series), hits give low values
  normalized growth: 0.754 (active)
[4]
  normalized growth: 0.724 (active)
Locus YJL115W, strain asf1, hits give low values
  normalized growth: 0.926
Locus YJL129C, strain trk1, hits give low values
  normalized growth: 0.882
Locus YJL154C, strain vps35, hits give low values
  normalized growth: 0.644 (active)
Locus YJL164C, strain tpk1, hits give low values
  normalized growth: 0.346 (active)
Locus YJL166W, strain qcr8, hits give low values
  normalized growth: 0.383 (active)
[2]
  normalized growth: 0.546 (active)
[5]
  normalized growth: 0.75 (active)
Locus YKL160W, strain elf1, hits give low values
  normalized growth: 0.69 (active)
Locus YKR026C, strain gcn3, hits give low values
  normalized growth: 0.707 (active)
Locus YKR091W, strain srl3, hits give low values
  normalized growth: 0.908 (active)
Locus YLL001W, strain dnm1, hits give low values
  normalized growth: 0.844 (active)
Locus YLL026W, hits give low values
  normalized growth: 0.169 (active)
Locus YLL041C, strain sdh2, hits give low values
  normalized growth: 0.775 (active)
Locus YLR027C, strain aat2, hits give low values
  normalized growth: 0.589 (active)
[6]
  normalized growth: 0.764 (active)
Locus YLR221C, strain rsa3, hits give low values
  normalized growth: 0.436 (active)
Locus YLR258W, strain gsy2, hits give low values
  normalized growth: 0.705 (active)
Locus YLR262C, strain YPT6 (second series), hits give low values
  normalized growth: 0.367 (active)
Locus YLR320W, strain mms22, hits give low values
  normalized growth: 0.823 (active)
Locus YLR342W, strain FKS1, hits give low values
  normalized growth: 0.864 (active)
Locus YLR357W, strain rsc2, hits give low values
  normalized growth: 0.581 (active)
Locus YLR370C, strain arc18, hits give low values
  normalized growth: 0.886 (active)
Locus YLR384C, strain iki3, hits give low values
  normalized growth: 1.03
Locus YML120C, strain ndi1, hits give low values
  normalized growth: 0.844 (active)
Locus YMR058W, strain fet3, hits give low values
  normalized growth: 0.705 (active)
Locus YMR125W, strain sto1, hits give low values
  normalized growth: 0.709 (active)
Locus YMR129W, hits give low values
  normalized growth: 1.02
Locus YMR205C, strain PFK2, hits give low values
  normalized growth: 0.705 (active)
Locus YMR231W, strain pep5, hits give low values
  normalized growth: 0.703 (active)
Locus YNL071W, strain lat1, hits give low values
  normalized growth: 0.422 (active)
[7]
  normalized growth: 0.81 (active)
Locus YNL209W, strain ssb2, hits give low values
  normalized growth: 0.915 (active)
Locus YNL248C, strain rpa49, hits give low values
  normalized growth: 0.635 (active)
Locus YNL322C, strain KRE1 (second series), hits give low values
  normalized growth: 1.03
Locus YNR049C, strain mso1, hits give low values
  normalized growth: 0.98
Locus YOR001W, strain rrp6, hits give low values
  normalized growth: 0.888 (active)
Locus YOR070C, strain gyp1, hits give low values
  normalized growth: 0.754 (active)
Locus YOR080W, strain dia2, hits give low values
  normalized growth: 1.02
Locus YOR083W, strain WHI5, hits give low values
  normalized growth: 0.758 (active)
Locus YOR106W, strain vam3, hits give low values
  normalized growth: 0.424 (active)
[8]
  normalized growth: 0.804 (active)
Locus YOR265W, strain rbl2, hits give low values
  normalized growth: 0.893 (active)
Locus YOR270C, strain vph1, hits give low values
  normalized growth: 0.344 (active)
Locus YOR290C, strain snf2, hits give low values
  normalized growth: 0.763 (active)
Locus YPL051W, strain arl3, hits give low values
  normalized growth: 0.636 (active)
Locus YPL078C, strain atp4, hits give low values
  normalized growth: 0.547 (active)
Locus YPL106C, strain sse1, hits give low values
  normalized growth: 0.469 (active)
Locus YPL240C, strain hsp82, hits give low values
  normalized growth: 0.954
[9]
  normalized growth: 0.764 (active)
